Assay outcomes deposited in PubChem BioAssay by several laboratories.
This is a sample that favours compounds with a hit; in the whole collection about 2.1% have one here.
IDE act: boosts human insulin-degrading enzyme activity in HEK cells; actives 0.073% (n = 340,000); AID 493087; FAbeta-B cleavage, fluorescence polarization; 0% vehicle, 100% cell-free pure enzyme wells; activation, % at 5.96 µM;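 active means activation above the mean of all tested compounds plus 3 SD, set per screening campaign, cut at about 17% in these data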
HDAC3 inhib: human HDAC3 inhibition; O15379; recombinant HDAC3, fluorogenic peptide/trypsin coupled, fluorescence; inhibition, % at 8.3 µM; actives 0.15% (n = 320,000); in the data active means inhibition above about 26%, passing the limit was not always enough; inconclusive means no clear call, values can overlap the other calls
IDE inh: inhibits human insulin-degrading enzyme in HEK cells | P14735 | FAbetaB cleavage, fluorescence polarization | inhibition, % at 5.59 µM | actives 0.41% (n = 320,000) | AID 434962;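 active means percent inhibition above the average of all tested compounds plus 3 SD, set per screening campaign, cut at about 16% in these data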;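 further: IDE supplied by intact live HEK cells; FP after avidin binding of uncleaved biotin substrate so inhibition keeps polarization high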
SUMO Mot1 rescue: blocks SUMOylation pathway, rescuing yeast Mot1-301 growth. S. cerevisiae Mot1-301 growth rescue, ATP luminescence, 38.5C; percent above DMSO median, 100 means doubled. growth rescue, % at 18.8 µM. actives 1% (n = 320,000). AID 2716;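 active means every valid replicate shows activation above 250% relative to neutral control wells; inactive means the rest, any valid replicate at or below 250%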
LANA-H2A inh: blocks KSHV LANA binding to histone H2A/H2B | Q9QR71 | cell-free LANA-H2A/H2B peptide, fluorescence polarization | inhibition, % (no concentration beside the values) | actives 0.6% (n = 320,000); in the data active means inhibition mostly above about 10%, no sharp cut-off; inactive means mostly below about 6.7%
Target sequence (Q9QR71 whole entry, looked up): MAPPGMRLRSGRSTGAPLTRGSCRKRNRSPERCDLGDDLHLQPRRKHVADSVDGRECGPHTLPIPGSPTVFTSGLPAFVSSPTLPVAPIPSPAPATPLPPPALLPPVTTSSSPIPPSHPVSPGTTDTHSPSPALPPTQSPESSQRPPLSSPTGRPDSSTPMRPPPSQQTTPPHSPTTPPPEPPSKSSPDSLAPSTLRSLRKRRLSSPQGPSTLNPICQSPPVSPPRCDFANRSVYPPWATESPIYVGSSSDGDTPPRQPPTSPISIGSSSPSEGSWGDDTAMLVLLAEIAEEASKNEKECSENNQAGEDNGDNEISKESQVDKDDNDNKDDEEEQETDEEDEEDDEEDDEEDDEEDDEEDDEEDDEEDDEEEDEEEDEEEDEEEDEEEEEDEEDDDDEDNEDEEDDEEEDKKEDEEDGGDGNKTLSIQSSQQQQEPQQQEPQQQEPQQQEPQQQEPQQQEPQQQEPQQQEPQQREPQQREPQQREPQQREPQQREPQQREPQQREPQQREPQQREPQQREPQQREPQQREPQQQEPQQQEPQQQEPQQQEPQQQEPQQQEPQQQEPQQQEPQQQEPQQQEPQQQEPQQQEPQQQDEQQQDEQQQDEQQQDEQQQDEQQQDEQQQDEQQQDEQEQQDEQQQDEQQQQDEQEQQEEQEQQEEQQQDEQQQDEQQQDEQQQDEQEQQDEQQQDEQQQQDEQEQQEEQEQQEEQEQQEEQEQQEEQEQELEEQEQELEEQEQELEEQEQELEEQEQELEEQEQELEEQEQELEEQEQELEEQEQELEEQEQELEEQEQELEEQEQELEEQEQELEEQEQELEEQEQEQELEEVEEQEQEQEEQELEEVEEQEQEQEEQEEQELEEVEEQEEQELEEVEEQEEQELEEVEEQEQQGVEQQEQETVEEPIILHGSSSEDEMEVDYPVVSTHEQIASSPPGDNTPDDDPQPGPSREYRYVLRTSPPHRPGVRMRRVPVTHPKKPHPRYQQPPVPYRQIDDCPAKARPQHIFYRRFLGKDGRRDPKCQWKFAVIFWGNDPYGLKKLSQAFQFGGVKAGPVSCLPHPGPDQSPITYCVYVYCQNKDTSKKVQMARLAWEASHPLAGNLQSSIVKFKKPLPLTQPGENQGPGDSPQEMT
Each line names hits and unclear results; the compound was inactive in the other large screens.

Cc1cccc(C(=O)N2CCc3cc(-c4nc(NC(=O)Cn5nnc6ccccc6c5=O)sc4C)ccc32)c1	SUMO Mot1 rescue 378 (no result: IDE act, HDAC3 inhib, LANA-H2A inh)
CN1CCN(C(=O)c2cc3ccccc3[nH]2)CC1	none
C[C@@H]1NC(=O)N[C@@H]1CCCCCC(=O)O	IDE act 51
CC(NC(=O)CN1C(=O)NC2(CCCCC2C)C1=O)c1ccccc1 (stereo not given)	none
CN(C)/N=C/c1ccc(/C=N/NC(N)=S)o1	SUMO Mot1 rescue 422.2
C#CCOCCOCCOCCNc1nc(N2CCN(C(=O)CCCCCCCCCCNC(=O)[C@@H](CCSC)n3cc(CCO)nn3)CC2)nc(N2CCN(C(=O)CCCCCCCCCCNC(=O)[C@H](CO)n3cc(CCCCCN)nn3)CC2)n1	IDE act 29
O=S(=O)(c1ccccc1)N1CCNCC1	none
Cc1onc(-c2ccccc2)c1C(=O)N1CCC(CO)(Cc2ccccc2)CC1	none
O=C(COC(=O)/C=C/c1ccco1)NC1CCCCC1	none
CN(CC(=O)Nc1c(Cl)cccc1Cl)C(=O)c1ccccc1SCC(=O)N1CCCC1	none
O=C(Cc1ccc(-c2ccccc2)cc1)NCc1cccnc1	none
COCCN1Cc2cccc(C(=O)Nc3ccc(-c4nc5ccccc5[nH]4)cc3)c2C1=O	SUMO Mot1 rescue 689
CS(=O)(=O)Nc1ccc(C(=O)Nc2ccccc2C(=O)N2CCCC2)cc1	SUMO Mot1 rescue 545
CCN(CC)C(=O)Cn1cc(C(=O)C(=O)N2CCN(Cc3ccc4c(c3)OCO4)CC2)c2ccccc21	none
CN(C)c1ccc2c3c(cccc13)C(=O)N(c1ccccc1)C2=O	none (no result: IDE act)
CCOc1ccc(NC(=O)CC2SC(=O)N(c3ccccc3)C2=O)cc1 (stereo not given)	HDAC3 inhib 40
Cc1cc(NC(=O)COc2ccccc2C)ccc1NC(=O)c1cccs1	none
CCCCNc1c(-c2ccc(SC(C)CC)cc2)nc2cnccn12 (stereo not given)	IDE act 20, HDAC3 inhib 32
Cc1cc(O)c(C(=O)/C=C/c2cccc([N+](=O)[O-])c2)c(=O)o1	LANA-H2A inh 16
COC(=O)/C(C#N)=C/c1c[nH]c2ccccc12	none
COc1cc(C2C3=C(COC3=O)Oc3cc4c(cc32)OCO4)cc(OC)c1OC(C)=O (stereo not given)	none (no result: HDAC3 inhib, IDE inh, SUMO Mot1 rescue, LANA-H2A inh)
COc1ccc(OC)c2sc(N(CCCN(C)C)C(=O)c3ccc(S(=O)(=O)N4CCc5ccccc5C4)cc3)nc12	HDAC3 inhib 41 (no result: IDE act)
CCCn1c(=N)c(C#N)cc2c(=O)n3cccc(C)c3nc21	none (no result: IDE act)
Oc1cccc(/C=N/NC(=S)Nc2cccnc2)c1O	LANA-H2A inh 197
N/C(=N\OC(=O)c1ccc(Cl)cc1)c1nonc1N	SUMO Mot1 rescue 294
Cc1cc(O)ccc1C1(c2ccc(O)cc2C)OC(=O)c2ccccc21	none
CCCCn1c(N)c(N(CC(C)C)C(=O)COC(=O)Cc2cccc(OC)c2)c(=O)[nH]c1=O	none
COCCn1c(-c2ccccc2)nc2ccccc21	none (no result: HDAC3 inhib, SUMO Mot1 rescue, LANA-H2A inh)
Cc1cc(/C=C2/C(=N)N3C(=NC2=O)SN=C3S(C)(=O)=O)c(C)n1-c1ccccc1F	none
CC(C)c1ccc(N(CC(=O)NC2CCCCC2)C(=O)CNC(=O)c2ccco2)cc1	LANA-H2A inh 39
C=CCC[C@H](Cc1ccc(F)cc1)C(=O)OC[C@@H](NC(=O)[C@@H](CC=C)CC(=O)N[C@@H](CO)Cc1ccccc1)C(C)(C)C	HDAC3 inhib 32
CC1=CC2=NC(=O)CC(C)(C(=O)N(CC(=O)NC3CCCC3)c3ccccc3C)N2C=C1 (stereo not given)	LANA-H2A inh 11
O=C(Cn1nnc2ccccc2c1=O)NC1CCCCC1	none
Nc1c2c(=O)[nH]c(O)cc2nn1-c1ccccc1	none (no result: HDAC3 inhib, IDE inh, SUMO Mot1 rescue, LANA-H2A inh)
CC(=O)c1cccc(NC(=O)Cn2cnc(S(=O)(=O)N3CCOCC3)c2)c1	none
CSc1cccc(NC(=S)N(CCN(C)C)C(C)c2ccncc2)c1 (stereo not given)	SUMO Mot1 rescue 318
CC(=O)N1CC=C2C(C#N)=C(N)C(C#N)(C#N)C(CCc3ccccc3)C2C1 (stereo not given)	none
COc1ccccc1Cn1c(/C=C/c2ccccc2)nc2ccccc21	SUMO Mot1 rescue 408 (no result: HDAC3 inhib, LANA-H2A inh)
CCN(CC)C(=O)C1c2ccccc2Oc2ccccc21	LANA-H2A inh 14
CSCC[C@H](NC(=O)[C@H](Cc1ccccc1)n1c(=O)[nH]c2ccccc2c1=O)C(=O)N1CCC[C@@H]1C(=O)O	SUMO Mot1 rescue 735
COc1cc(Cl)c(C)cc1NC(=O)CSc1ccc(NC(C)=O)cc1	IDE inh 18
CCCC1=C(C(=O)OCC)C(/C=C/c2ccccc2)n2ncnc2N1 (stereo not given)	none
O=C(OCc1ccc(F)cc1)c1cc(=O)c2ccccc2o1	none
